Measured values from PubChem BioAssay.
Calls of active or inactive are those of the source.

Assays:
[1] = small molecules captured by biotinylated probe aFSTL3 – biochemical, small-molecule microarray, fluorescence 635/667, stem cell growth factor project, primary screen (AID 1064); details: higher = more signal;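 also: measures binding of the biotinylated anti-FSTL3 antibody to printed compounds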
[2] = binders from COS7 lysate, DM2A8 probe, primary screen, torsin A project, cell lysate, small-molecule microarray, fluorescence 635/667 (AID 1065); details: higher = more signal, COS7 lysate expressing mutant human TOR1A
[3] = small molecules captured by biotinylated probe aFGF2 – biochemical, small-molecule microarray, fluorescence 635/667, stem cell growth factor project, primary screen (AID 1067); details: higher = more signal;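 also: measures binding of biotinylated aFGF2 protein to printed compounds on slides; z-score merges feature fluorescence and signal-to-noise across triplicate slides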
[4] = small molecules captured by biotinylated probe aFGF10 – biochemical, small-molecule microarray, fluorescence 635/667, stem cell growth factor project, primary screen (AID 1071); details: higher = more signal;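 also: score merges 667 nm spot intensity and signal to noise from triplicate slides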
[5] = biological target: Neurogenic locus notch homolog protein 2 (Homo sapiens) (UniProt Q04721); assay: small molecules binding Notch2 protein – biochemical, small-molecule microarray, 635 nm fluorescence, stem cell growth factors, primary screen (AID 1073); details: higher = more signal
Sequence of Neurogenic locus notch homolog protein 2 (Homo sapiens) (Q04721 whole entry, looked up, canonical isoform): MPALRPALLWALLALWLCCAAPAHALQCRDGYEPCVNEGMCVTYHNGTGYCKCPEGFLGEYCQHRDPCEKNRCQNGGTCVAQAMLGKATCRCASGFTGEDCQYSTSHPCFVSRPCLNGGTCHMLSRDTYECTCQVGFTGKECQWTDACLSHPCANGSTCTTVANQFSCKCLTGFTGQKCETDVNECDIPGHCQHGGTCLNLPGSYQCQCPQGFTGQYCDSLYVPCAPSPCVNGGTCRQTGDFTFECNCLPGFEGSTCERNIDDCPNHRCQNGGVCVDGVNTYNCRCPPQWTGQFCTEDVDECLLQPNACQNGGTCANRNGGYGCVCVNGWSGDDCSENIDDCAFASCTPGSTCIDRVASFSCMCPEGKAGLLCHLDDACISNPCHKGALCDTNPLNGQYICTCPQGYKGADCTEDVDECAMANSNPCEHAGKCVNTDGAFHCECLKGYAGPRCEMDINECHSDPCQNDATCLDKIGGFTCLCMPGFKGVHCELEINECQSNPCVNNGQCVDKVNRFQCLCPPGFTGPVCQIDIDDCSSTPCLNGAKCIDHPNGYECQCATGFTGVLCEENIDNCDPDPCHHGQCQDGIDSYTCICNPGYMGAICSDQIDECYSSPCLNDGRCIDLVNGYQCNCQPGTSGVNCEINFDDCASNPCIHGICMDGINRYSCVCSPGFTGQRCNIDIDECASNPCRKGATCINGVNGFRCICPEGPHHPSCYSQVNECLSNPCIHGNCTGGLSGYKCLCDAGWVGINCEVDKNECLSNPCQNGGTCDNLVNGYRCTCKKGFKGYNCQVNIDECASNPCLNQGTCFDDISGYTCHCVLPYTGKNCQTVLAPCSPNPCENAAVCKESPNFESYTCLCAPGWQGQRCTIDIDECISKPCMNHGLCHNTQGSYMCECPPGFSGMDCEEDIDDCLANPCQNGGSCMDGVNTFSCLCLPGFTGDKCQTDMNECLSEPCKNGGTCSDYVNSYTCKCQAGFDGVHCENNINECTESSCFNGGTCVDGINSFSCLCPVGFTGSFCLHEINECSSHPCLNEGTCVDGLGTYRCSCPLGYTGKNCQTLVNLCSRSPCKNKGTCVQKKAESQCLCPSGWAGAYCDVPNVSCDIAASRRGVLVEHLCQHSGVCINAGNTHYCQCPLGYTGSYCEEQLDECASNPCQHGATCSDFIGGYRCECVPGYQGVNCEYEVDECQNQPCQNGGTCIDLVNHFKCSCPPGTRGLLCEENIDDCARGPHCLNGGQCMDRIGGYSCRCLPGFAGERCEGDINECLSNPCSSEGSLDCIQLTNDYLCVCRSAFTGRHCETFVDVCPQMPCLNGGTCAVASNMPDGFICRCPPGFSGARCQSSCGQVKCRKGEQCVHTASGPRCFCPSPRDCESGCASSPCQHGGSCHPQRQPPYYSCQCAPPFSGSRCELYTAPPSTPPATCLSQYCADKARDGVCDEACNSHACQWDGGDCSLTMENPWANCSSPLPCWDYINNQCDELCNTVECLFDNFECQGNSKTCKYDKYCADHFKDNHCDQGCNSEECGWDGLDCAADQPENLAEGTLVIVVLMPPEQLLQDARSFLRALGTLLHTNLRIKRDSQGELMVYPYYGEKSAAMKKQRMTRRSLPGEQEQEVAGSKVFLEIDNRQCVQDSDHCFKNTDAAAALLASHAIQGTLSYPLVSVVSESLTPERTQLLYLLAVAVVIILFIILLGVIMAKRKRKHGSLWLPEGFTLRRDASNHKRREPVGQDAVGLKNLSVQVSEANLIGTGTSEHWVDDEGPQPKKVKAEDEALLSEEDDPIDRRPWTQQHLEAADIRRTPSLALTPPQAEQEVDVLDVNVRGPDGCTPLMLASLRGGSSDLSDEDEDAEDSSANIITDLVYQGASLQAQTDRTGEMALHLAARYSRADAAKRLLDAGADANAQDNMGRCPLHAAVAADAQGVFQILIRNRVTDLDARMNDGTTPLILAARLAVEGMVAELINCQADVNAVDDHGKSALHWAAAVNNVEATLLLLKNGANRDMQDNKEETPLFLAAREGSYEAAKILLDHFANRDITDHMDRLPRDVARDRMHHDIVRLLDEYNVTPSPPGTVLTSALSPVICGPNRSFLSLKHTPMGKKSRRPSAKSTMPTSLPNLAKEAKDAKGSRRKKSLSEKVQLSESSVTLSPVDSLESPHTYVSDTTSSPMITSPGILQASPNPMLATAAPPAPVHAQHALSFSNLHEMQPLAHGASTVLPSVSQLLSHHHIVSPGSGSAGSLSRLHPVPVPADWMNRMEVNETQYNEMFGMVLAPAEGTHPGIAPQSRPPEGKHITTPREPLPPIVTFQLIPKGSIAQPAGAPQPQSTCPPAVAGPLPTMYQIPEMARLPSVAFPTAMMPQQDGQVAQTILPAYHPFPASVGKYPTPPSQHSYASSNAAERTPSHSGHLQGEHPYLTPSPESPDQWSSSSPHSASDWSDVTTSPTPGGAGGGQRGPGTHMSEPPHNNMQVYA

[6] = biological target: Pro-neuregulin-1, membrane-bound isoform (Homo sapiens) (UniProt Q02297); assay: small molecules binding neuregulin-1 protein – biochemical, small-molecule microarray, fluorescence 635/667, psychiatric disease protein project, primary screen (AID 1075); details: NRG1 binding, 635 nm fluorescence, higher = more signal;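 also: score combines 667 nm spot fluorescence with signal to noise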
[7] = tested on: Neuregulin-1 EGF-like domain; assay: small molecules binding NRG1 EGF domain – biochemical, small-molecule microarray, 635 nm fluorescence, primary screen (AID 1081); details: higher = more signal;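 also: binding of the protein to compounds printed on small-molecule microarray slides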
[8] = FRG1 expression reporter modulators in myotubes – cell-based, C2C12 myotubes, firefly/Renilla luciferase, luminescence, FRG1 inhibition for FSHD, primary screen (AID 1084); details: FRG1 promoter luciferase, higher = more signal, called active from +8 up or from −8 down
[9] = small molecules captured by biotinylated probe aFST – biochemical, small-molecule microarray, fluorescence 635/667, stem cell growth factor project, primary screen (AID 1086); details: higher = more signal;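 also: score merges 667 nm fluorescence with signal-to-noise of each printed compound spot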
[10] = binders of probe aHhip on microarray, primary screen, stem cell growth factor project, biochemical, small-molecule microarray, fluorescence 635/667 (AID 1087); details: higher = more signal;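 also: score merges spot fluorescence at 667nm with spot signal to noise ratio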
[11] = tested on: PRMT1 (protein arginine N-methyltransferase 1); assay: small molecules binding arginine methyltransferase PRMT1 – biochemical, small-molecule microarray, 635 nm fluorescence, primary screen (AID 1088); details: higher = more signal;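 also: binding of Prmt1 protein to compounds spotted on small-molecule microarray slides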
[12] = growth effects on S. cerevisiae YJM789 – YJM789 clinical isolate, OD600, 24 h, basal, primary screen (AID 1089); details: higher = more signal, called active from +8 up or from −8 down;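 also: growth of clinical yeast isolate S. cerevisiae YJM 789 seeded 1000 cells per well; test concentration not given here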
[13] = S. pombe growth modifiers, basal conditions – strain 972, OD600, 24 h, no modulator, primary screen (AID 1090);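 also: basal condition with compound alone and no growth modifier present; test concentration not given here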; details: S. pombe 972 growth, higher = more signal, called active from +8 up or from −8 down
[14] = budding yeast growth modifiers under rapamycin – strain BY4716, OD600, 96 h, primary screen (AID 1091); also: test concentration not given here; details: S. cerevisiae BY4716 + rapamycin, higher = more signal, called active from +8 up or from −8 down
[15] = biological target: Torsin-1A-interacting protein 2 (Homo sapiens) (UniProt Q8NFQ8); assay: small molecules binding lysate-expressed LULL1 – cell lysate, human LULL1 lysate, 635/667 nm fluorescence, primary screen (AID 1092); details: small-molecule microarray, hLULL1 lysate binding, 635 nm fluorescence; higher = more signal;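 also: probe is lysate of COS7 cells overexpressing human LULL1; score merges per-feature 667 nm fluorescence with signal-to-noise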
[16] = optical density change of DRC41 E. coli – strain DRC41, OD650, 24 h, E. coli filamentation project, primary screen (AID 1093);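 also: MC1000 strain lacking acrAB efflux and sulA so SOS filamentation is blocked; test concentration not given here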; details: E. coli DRC41 growth, higher = more signal, called active from +8 up or from −8 down
[17] = probe aLefty2 binding to arrayed compounds – biochemical, biotinylated probe, 635/667 nm fluorescence, primary screen (AID 1094); details: small-molecule microarray, higher = more signal;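 also: score merges spot fluorescence near 667 nm with spot signal-to-noise ratio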
[18] = tested on: Noggin (protein binding on small-molecule microarray); assay: small molecules binding Noggin protein – biochemical, 635/667 nm fluorescence, primary screen (AID 1095); details: 635 nm fluorescence, higher = more signal;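 also: score merges 667 nm feature fluorescence with signal to noise over triplicate slides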
[19] = biological target: Neurogenic locus notch homolog protein 3 (Homo sapiens) (UniProt Q9UM47); assay: small molecules binding NOTCH3 protein – biochemical, 635/667 nm fluorescence, primary screen (AID 1096); details: small-molecule microarray, 635 nm fluorescence, higher = more signal
Sequence of Neurogenic locus notch homolog protein 3 (Homo sapiens) (Q9UM47 whole entry, looked up): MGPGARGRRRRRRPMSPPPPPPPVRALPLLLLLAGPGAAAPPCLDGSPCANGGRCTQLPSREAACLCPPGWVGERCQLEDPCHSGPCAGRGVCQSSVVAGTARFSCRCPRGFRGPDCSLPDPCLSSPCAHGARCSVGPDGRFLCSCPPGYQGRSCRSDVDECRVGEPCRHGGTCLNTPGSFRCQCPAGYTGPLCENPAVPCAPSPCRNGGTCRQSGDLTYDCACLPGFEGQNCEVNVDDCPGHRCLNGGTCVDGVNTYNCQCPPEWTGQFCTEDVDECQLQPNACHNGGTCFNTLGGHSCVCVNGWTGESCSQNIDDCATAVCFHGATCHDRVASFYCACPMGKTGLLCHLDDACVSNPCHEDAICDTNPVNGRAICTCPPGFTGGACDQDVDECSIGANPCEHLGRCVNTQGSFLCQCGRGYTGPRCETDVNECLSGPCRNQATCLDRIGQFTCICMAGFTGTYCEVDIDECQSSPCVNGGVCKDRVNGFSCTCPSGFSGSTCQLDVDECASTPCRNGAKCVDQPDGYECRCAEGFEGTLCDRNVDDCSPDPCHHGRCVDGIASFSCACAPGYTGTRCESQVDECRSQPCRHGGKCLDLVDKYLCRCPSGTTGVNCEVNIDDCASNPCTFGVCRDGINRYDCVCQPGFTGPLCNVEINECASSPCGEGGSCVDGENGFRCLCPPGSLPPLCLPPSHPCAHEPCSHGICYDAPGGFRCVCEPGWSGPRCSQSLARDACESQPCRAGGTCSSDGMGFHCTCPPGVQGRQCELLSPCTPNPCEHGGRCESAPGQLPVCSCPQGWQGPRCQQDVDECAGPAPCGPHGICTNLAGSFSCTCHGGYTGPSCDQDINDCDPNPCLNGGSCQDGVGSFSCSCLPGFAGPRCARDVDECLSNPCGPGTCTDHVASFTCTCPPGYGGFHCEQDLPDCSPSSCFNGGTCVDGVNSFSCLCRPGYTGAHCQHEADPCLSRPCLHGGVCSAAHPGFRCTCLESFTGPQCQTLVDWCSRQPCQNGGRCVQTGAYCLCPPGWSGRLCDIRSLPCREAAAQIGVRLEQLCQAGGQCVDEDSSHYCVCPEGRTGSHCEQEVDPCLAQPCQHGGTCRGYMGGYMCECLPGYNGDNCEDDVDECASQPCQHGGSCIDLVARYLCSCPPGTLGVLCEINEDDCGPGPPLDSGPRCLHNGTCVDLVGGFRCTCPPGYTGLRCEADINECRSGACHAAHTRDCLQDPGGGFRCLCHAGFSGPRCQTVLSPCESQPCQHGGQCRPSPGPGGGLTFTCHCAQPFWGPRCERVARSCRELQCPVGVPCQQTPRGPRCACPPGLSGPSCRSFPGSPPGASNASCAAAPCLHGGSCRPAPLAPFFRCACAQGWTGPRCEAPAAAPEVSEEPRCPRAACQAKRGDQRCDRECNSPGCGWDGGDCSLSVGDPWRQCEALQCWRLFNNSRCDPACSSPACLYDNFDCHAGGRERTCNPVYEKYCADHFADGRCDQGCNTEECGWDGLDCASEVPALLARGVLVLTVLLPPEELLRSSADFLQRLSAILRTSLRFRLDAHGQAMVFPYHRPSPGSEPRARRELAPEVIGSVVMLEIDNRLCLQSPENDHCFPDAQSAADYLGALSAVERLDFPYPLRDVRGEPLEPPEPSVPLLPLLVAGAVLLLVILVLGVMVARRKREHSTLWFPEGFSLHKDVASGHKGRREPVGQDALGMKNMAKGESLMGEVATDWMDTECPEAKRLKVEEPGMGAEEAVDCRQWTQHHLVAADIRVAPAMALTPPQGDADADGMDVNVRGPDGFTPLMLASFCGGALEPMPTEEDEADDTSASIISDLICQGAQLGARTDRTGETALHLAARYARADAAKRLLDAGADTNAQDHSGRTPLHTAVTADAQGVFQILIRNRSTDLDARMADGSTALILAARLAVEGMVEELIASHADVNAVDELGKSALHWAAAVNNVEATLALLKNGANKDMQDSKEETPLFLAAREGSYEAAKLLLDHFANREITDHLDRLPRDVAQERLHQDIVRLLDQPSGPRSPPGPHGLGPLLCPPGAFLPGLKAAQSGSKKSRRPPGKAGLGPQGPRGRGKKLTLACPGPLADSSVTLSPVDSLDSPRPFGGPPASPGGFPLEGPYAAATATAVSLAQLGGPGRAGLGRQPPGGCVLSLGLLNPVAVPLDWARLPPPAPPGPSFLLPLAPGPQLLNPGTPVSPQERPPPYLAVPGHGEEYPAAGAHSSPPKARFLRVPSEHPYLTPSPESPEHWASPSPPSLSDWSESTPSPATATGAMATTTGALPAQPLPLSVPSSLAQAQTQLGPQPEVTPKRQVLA

[20] = probe aEGFR binding to arrayed compounds – biochemical, biotinylated probe, 635/667 nm fluorescence, primary screen (AID 1097); details: small-molecule microarray, higher = more signal;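 also: probe is a biotinylated anti-EGFR antibody binding compounds printed on slides; score combines fluorescence near 667 nm and signal to noise of each spot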

Row | Structure (SMILES) | composite z-score [1] | composite z-score [2] | composite z-score [3] | composite z-score [4] | composite z-score [5] | composite z-score [6] | composite z-score [7] | z-score [8] | composite z-score [9] | composite z-score [10] | composite z-score [11] | z-score [12] | z-score [13] | z-score [14] | composite z-score [15] | z-score [16] | composite z-score [17] | composite z-score [18] | composite z-score [19] | composite z-score [20]
1 | CN1C(=O)C2C=CC(C(O)c3ccc(-c4ccccc4)s3)N(N(c3ccccc3)c3ccccc3)C2C1=O (stereo not given) | 0.415 | -0.235 | 0.0034 | 0.199 | 1.15 | 0.782 | 0.949 | 0.685 (inactive) | 0.422 | 0.248 | 0.668 | 0.187 (inactive) | 0.947 (inactive) | 1.33 (inactive) | 1.93 | -0.422 (inactive) | 0.164 | -0.132 | 1.12 | -0.0003
2 | CC(C)C[C@H]1NC(=O)[C@@]23C(=O)N[C@@H](Cc4ccccc4)C2[C@H](C)[C@@]2(C)O[C@H]2C3/C=C/C/C=C\CNC(=O)[C@H](Cc2ccccc2)NC1=O (stereo not given in full) | -0.404 | 0.443 | -0.0973 | 0.307 | 0.349 | 1.04 | 0.976 | 0.688 (inactive) | 0.146 | -0.0994 | 1.14 | 0.871 (inactive) | -0.388 (inactive) | -0.332 (inactive) | 1.13 | 0.11 (inactive) | -0.157 | 1.39 | 0.937 | -0.156
3 | C=C(COC)/C(=C/C[C@@H](OC(C)=O)c1ccc(OCCO)cc1)c1cc(C(=O)OC)ccc1OC | -0.524 | 0.118 | -0.0316 | 0.872 | 0.62 | 0.67 | 0.705 | 0.296 (inactive) | 0.627 | 0.107 | 1.54 | 0.0937 (inactive) | -0.51 (inactive) | -0.645 (inactive) | 2.16 | -0.018 (inactive) | -0.027 | 1.35 | 1.12 | -0.0728
4 | COc1ccc(C(O)C2C=CC3C(=O)N(C)C(=O)C3N2N2CCCCC2)c2ccccc12 (stereo not given) | -0.226 | 0.0595 | 0.192 | 0.988 | 1.65 | 1.27 | 1.07 | -0.292 (inactive) | 0.858 | 0.176 | 1.42 | -0.079 (inactive) | 1.16 (inactive) | 0.631 (inactive) | 3.01 | -1.22 (inactive) | 0.168 | 0.303 | 1.11 | 0.095
5 | O=C1C2C=CC(C(O)c3ccc(F)cc3)N(Nc3ccccc3F)C2C(=O)N1c1ccccc1 (stereo not given) | 0.185 | -0.333 | 0.124 | 0.439 | 1.16 | 1.99 | 1.23 | -1.43 (inactive) | 0.886 | 0.21 | 0.778 | 0.105 (inactive) | -0.268 (inactive) | 0.0787 (inactive) | 3.48 | -0.42 (inactive) | 0.0224 | -0.503 | 1.13 | -0.0549
6 | Cc1ccc(S[C@]2(C(=O)NC3CC3)CC(=O)N(C3Cc4ccccc4C3)[C@@H]2c2ccc(CO)cc2)cc1 | 0.631 | -0.233 | 0.11 | -0.563 | -0.363 | 1.08 | 0.836 | -2.83 (inactive) | -0.175 | -0.134 | 1.38 | -2.31 (inactive) | -0.945 (inactive) | -1.13 (inactive) | 3.08 | 2.12 (inactive) | -0.0533 | -0.878 | 0.19 | -0.221
7 | C=CCNC(=O)[C@@H]1[C@H]2C(=O)O[C@H](c3ccccc3)[C@H](c3ccccc3)N2[C@H](c2ccccc2OCCO)[C@@]12C(=O)N(C(=O)OCCOC)c1ccc(C#CCNC(N)=O)cc12 | -0.14 | 0.428 | -0.0864 | 0.354 | 0.524 | 1.27 | 0.958 | -0.623 (inactive) | -0.0306 | 0.251 | 1.46 | 1.11 (inactive) | 0.731 (inactive) | 2.72 (inactive) | 2.85 | -0.395 (inactive) | 0.0395 | 0.61 | 1.12 | 0.0149
8 | [N-]=[N+]=NCc1ccccc1C[C@@]1(C(=O)NCC(O)CO)N=C(c2ccc(OCCCO)cc2)O[C@@H]1c1ccccc1N=[N+]=[N-] (stereo not given in full) | 0.516 | -0.133 | 0.0109 | 0.451 | 0.669 | 1.78 | 1 | -0.755 (inactive) | 1.66 | 0.0139 | 1.53 | -1.01 (inactive) | -0.348 (inactive) | 1.99 (inactive) | 3.53 | 1.73 (inactive) | 0.36 | 0.633 | 0.618 | 0.118
9 | COC(=O)[C@@]1(Cc2ccc(OC)cc2)[C@H]2c3cc(C(=O)N(C)C)n(Cc4cccc5ccccc45)c3C[C@H]2CN1C(=O)c1ccccc1 | -0.193 | 1.16 | 0.118 | 1.15 | 1.27 | 1.79 | 1.36 | 0.189 (inactive) | 1.33 | 0.534 | 0.219 | -0.386 (inactive) | 0.514 (inactive) | 1.46 (inactive) | 2.78 | -0.223 (inactive) | 1.07 | 0.841 | 0.481 | 0.92
10 | C[N+](C)(C)CCCCNC(=O)[C@H]1C[C@H]2C(=O)N[C@@H](Cc3ccccc3)C(=O)N2[C@H]1c1ccc(O)cc1 | 0.288 | 0.504 | -0.074 | 0.0806 | -0.601 | -0.158 | 1.22 | 0.605 (inactive) | -0.0662 | -0.0645 | 0.684 | 1.1 (inactive) | -0.0797 (inactive) | -1.15 (inactive) | -0.114 | 0.282 (inactive) | -0.108 | 1.69 | 0.471 | -0.112
